# Screens (PubChem BioAssay)
# LYPLA1 inh = counter-screen for PME1 inhibitors: inhibitors of human LYPLA1; recombinant LYPLA1, FP-Rh probe fluorescence polarization; 320,000 compounds, 0.16% hits; AID 2174; inhibition, % at 5.9 µM;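 active means inhibition above the mean of all tested compounds plus 3 SD, set per campaign, cut at about 14% in these data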;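 further: inhibitors block serine hydrolase probe labeling of LYPLA1 so polarization falls; 0% = enzyme with DMSO and 100% = wells lacking LYPLA1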
# Target sequence (O75608 whole entry, looked up): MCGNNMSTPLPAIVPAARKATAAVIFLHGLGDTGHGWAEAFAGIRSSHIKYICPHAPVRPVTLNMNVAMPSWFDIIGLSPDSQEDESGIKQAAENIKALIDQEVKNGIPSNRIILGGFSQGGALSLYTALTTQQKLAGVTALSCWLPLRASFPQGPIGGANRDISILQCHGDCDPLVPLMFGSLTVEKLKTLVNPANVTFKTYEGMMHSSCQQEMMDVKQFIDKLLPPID
# PREPL inhibitor = inhibits the human prolyl oligopeptidase-like enzyme. Q4J6C6. recombinant PREPL, fluorescence polarization activity-based probe. inhibition, % at 5.96 µM. 320,000 compounds, 0.68% hits; in the data active means inhibition above about 43%;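 further: 0% = enzyme with DMSO and 100% = wells lacking enzyme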
# PME-1 primary = PME-1 (human) inhibition; inhibition, % at 5.9 µM; Q9Y570; 320,000 compounds, 0.53% hits; recombinant PME-1, FP-Rh probe fluorescence polarization; AID 2130;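 active means inhibition above the campaign mean of all compounds plus 3 SD, cut at about 26% in these data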;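 further: competitive labeling of PME-1 active site by serine hydrolase directed probe; 0% = PME-1 with DMSO and 100% = wells lacking PME-1 enzyme; inhibitors block probe labeling so polarization falls and inhibition rises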
# Target sequence (Q9Y570 whole entry, looked up): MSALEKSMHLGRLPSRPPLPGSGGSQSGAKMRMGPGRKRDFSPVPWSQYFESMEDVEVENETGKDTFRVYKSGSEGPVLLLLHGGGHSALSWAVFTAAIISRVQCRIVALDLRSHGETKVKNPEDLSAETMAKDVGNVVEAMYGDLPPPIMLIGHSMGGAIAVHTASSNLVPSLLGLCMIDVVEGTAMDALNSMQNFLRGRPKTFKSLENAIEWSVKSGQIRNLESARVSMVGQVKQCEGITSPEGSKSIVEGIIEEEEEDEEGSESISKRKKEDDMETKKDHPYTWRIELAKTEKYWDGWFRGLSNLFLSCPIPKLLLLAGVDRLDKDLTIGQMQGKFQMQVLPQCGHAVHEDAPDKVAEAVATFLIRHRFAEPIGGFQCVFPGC
# Fam108B counter = blocks mouse Fam108B hydrolase in RBBP9 counter-screen; recombinant Fam108B, FP-Rh probe fluorescence polarization; inhibition, % at 9.51 µM; 300,000 compounds, 0.33% hits; AID 1947;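 active means inhibition above the screen mean inhibition plus 3 SD, computed separately per campaign, cut at about 18% in these data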;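 further: inhibitors lower polarization as less probe binds the enzyme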
# LYPLA2 counter = blocks human lysophospholipase 2, a PME1 counter-screen; O95372; recombinant LYPLA2, FP-Rh probe fluorescence polarization; inhibition, % at 5.9 µM; 320,000 compounds, 0.38% hits; AID 2177;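 active means inhibition above the screen-wide mean plus 3 SD, limit set per campaign, cut at about 26% in these data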;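 further: 0% = LYPLA2 with DMSO and 100% = wells lacking LYPLA2 enzyme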
# * hit, by the source's call; x = not tested or not shown; ! = repeats disagree. This is a sample that favours compounds with a hit; in the whole collection about 1.3% have one here.
SMILES,LYPLA1 inh,PREPL inhibitor,PME-1 primary,Fam108B counter,LYPLA2 counter
CCOC(=O)C1=C(C)Nc2ccccc2N/C1=N\S(=O)(=O)c1cccc(Cl)c1,-1.9,3.1,26.2*,x,0.9
Cc1ccc2[nH]c3c(N4CCc5ccccc5C4)ncnc3c2c1,-11.7,46.4*,30.2*,14.3,-11.1
Cc1ccc(NC(=O)NCc2ccc3c(c2)OCO3)cc1,-2.5,13.2,-3.3,5.5,-2.1
O=[N+]([O-])c1ccc(Nc2nc(N/N=C/c3cccc(F)c3)nc(N3CCCC3)n2)cc1,-24.7,46.9*,-25.6,-3.3,-35.0
CCn1c(=O)cc(OCC(=O)N2CCCC2)c2ccccc21,3.4,-2.3,1.6,-0.7,0.9
C/C(=N\Nc1ccc([N+](=O)[O-])cc1)c1ccc(O)cc1,-2.0,13.9,7.3,11.5,-8.5
Cn1c(N)c(C(=O)COC(=O)/C=C/c2cccc(Br)c2)c(=O)n(C)c1=O,-1.3,38.2,0.6,x,5.8
CCc1cccc2c(C(=O)COC(=O)c3ccc([N+](=O)[O-])s3)c[nH]c12,-3.8,10.4,28.6*,13.2,0.8
CSc1nnc(CCNS(=O)(=O)c2ccc(Br)cc2)n1C,2.1,2.9,6.1,2.7,4.2
CC1CCCCN1CCCNC(=O)CCCN1C(=O)c2cccnc2Sc2ccccc21 (stereo not drawn),4.0,-0.6,4.4,-0.5,4.1
O=C(Nc1ccc([N+](=O)[O-])cc1)Nc1ccc2[nH]c(=O)[nH]c2c1,-3.4,22.1,29.6*,1.8,-10.2
CCn1c2ccccc2c2cc(NC(=O)c3ccc(=O)oc3)ccc21,-1.8,70.7*,22.4,-1.2,-4.2
c1ccc(-c2nnc(-c3ccccn3)nc2NC2CCCCC2)cc1,2.1,86.1*,1.0,1.2,3.6
Cc1[nH]c(N=Nc2ccccc2)nc1N=Nc1ccccc1,-2.8,17.9,75.9*,15.9,-4.6
Cc1cc(C(=O)OCC(=O)NC2CCS(=O)(=O)C2)c2ccccc2n1 (stereo not drawn),-2.1,0.8,-3.1,2.5,1.0
Oc1ccc(/C=N/Nc2ccc(C(F)(F)F)cn2)c(O)c1,-5.6,9.1,36.9*,7.8,-0.9
Clc1cccc(/C=N/Nc2ncnc3ccccc23)c1,-3.8,40.0,9.6,2.3,0.4
Cc1ccc(Nc2nc(N)nc(CCl)n2)c(C)c1,0.6,-5.7,-1.1,2.7,-1.5
c1ccc2c(c1)OCCc1c-2[nH]c2ccccc12,-0.1,21.1,32.9*,2.4,0.5
O=C(CSc1ccsc1[N+](=O)[O-])N1CCN(c2ccc(Cl)cc2)CC1,-1.4,43.6*,-4.8,0.9,4.8
CC(c1ccncn1)N(C)Cc1nc(-c2ccc(C(F)(F)F)cc2)no1 (stereo not drawn),-0.9,-3.1,-11.0,-1.1,-7.4
CCOc1ccccc1/C=C(\C#N)C(=O)Nc1cccc(C(=O)O)c1,1.9,-4.6,142.3*,0.2,-0.7
COc1ccc(Cn2c(SCC#N)nc3ccc(N4CCOCC4)cc3c2=O)cc1,-5.9,70.5*,-2.5,9.4,-1.0
COc1ccc(/C=N/NC(=O)c2cc3cc(OC)c(OC)cc3[nH]2)cc1,6.6,22.8,26.5*,4.5,3.7
C[C@]12c3[nH]c4ccccc4c3CCN1C(=O)C(CC(=O)NCCN1CCOCC1)C[C@@H]2C(=O)N1CCOCC1 (stereo partly drawn),x,4.7,x,x,x
SMILES,LYPLA1 inh,PREPL inhibitor,PME-1 primary,Fam108B counter,LYPLA2 counter
CCOc1ccc(N=C/C=C/c2ccccc2)c(O)c1,2.5,11.4,58.4*,2.0,3.8
O=[N+]([O-])c1cccc(C2Nc3cccc4cccc(c34)N2)c1,-4.6,20.8,20.9,20.6*,1.7
CC1(OC(=O)c2ccc(Cl)nc2)C(=O)C=C2C=C(C3CC3)OC=C2C1=O (stereo not drawn),21.0*,1.0,25.2,19.6*,20.5
O=[N+]([O-])c1cccc(-c2csc(Nc3ccccc3)n2)c1,-2.1,24.0,22.7,6.6,2.2
CCCCCCn1c(=O)[nH]c2nc3cc(N)ccc3nc2c1=O,1.5,19.8,30.1*,6.9,7.5
CN(C)CCCNc1nc2sc3c(c2c(=O)n1CCc1ccccc1)CCCCC3,0.7,67.6*,7.5,4.7,-3.7
COc1ccc(NC(=O)Nc2nnc(N3CCC(C)CC3)s2)cc1OC,1.1,0.1,19.6,1.7,-1.7
COc1ccc2oc(C(=O)OCC(=O)N3CCN(S(=O)(=O)c4ccc(C)cc4)CC3)c(C)c2c1,-2.7,-1.8,30.9*,-2.9,-9.8
CCCCCn1c(CN2CCN(Cc3ccccc3)CC2)nc2c1c(=O)n(C)c(=O)n2C,-0.7,18.5,-0.1,0.4,-3.2
COC(=O)c1ccc(Sc2ccccc2NS(=O)(=O)c2ccc(C)cc2)nc1,7.4,22.1,28.9*,-3.3,6.0
COc1ccc(CNC(=O)C/C(C)=N/NC(=O)COc2cccc(C)c2)cc1,2.5,8.9,-0.9,0.8,-1.6
CC(C)c1ccc(NC(=O)[C@@H]2CCC(=O)N2C2OC(=O)c3ccccc32)cc1 (stereo partly drawn),1.6,9.2,1.4,-5.3,1.9
O=C(COC(=O)CCc1c[nH]c2ccccc12)Nc1ccc([N+](=O)[O-])cc1,2.5,33.6,10.6,4.4,5.4
CNC(=O)N(O)C1N(/N=C/c2ccc(SC)cc2)C(=S)SC1(C)C (stereo not drawn),-1.4,-4.9,-0.7,-3.4,4.8
S=C(c1cn(Cc2ccccc2)c2ccccc12)N1CCOCC1,0.8,31.3,3.5,-0.4,1.3
COC(=O)CCC(=O)OC1(C)C(=O)C=C2C=C(C3CC3)N(CCCCO)C=C2C1=O (stereo not drawn),1.8,7.1,1.9,-0.7,3.7
O=C(O)Cn1cc(/C=c2/sc3nc4ccccc4n3c2=O)c2ccccc21,-0.7,19.2,31.5*,9.2,-3.4
COC(=O)N1C(=O)[C@](c2ccccc2)(C2CCCCC2)N1C(=O)OC,0.9,1.2,71.0*,-2.1,6.7
CN(CC1CCCN(CCc2ccc(Cl)cc2)C1)C(=O)c1ccco1 (stereo not drawn),-0.8,13.9,-2.1,-0.4,1.2
COC(=O)N1C(=O)[C@](c2ccc(OC)cc2)(C(C)C)N1C(=O)OC,3.2,7.4,49.1*,0.0,5.4
C#CCOCCOCCOCCNc1nc(N2CCN(C(=O)[C@H]([C@@H](C)CC)n3cc([C@@H](N)CO)nn3)CC2)nc(N2CCN(C(=O)[C@H](Cc3cc4ccccc4[nH]3)n3cc([C@@H](N)Cc4ccc(O)cc4)nn3)CC2)n1,-3.9,48.8*,-6.4,1.9,2.0
